Screens (PubChem BioAssay)
Many of the other results were omitted from the sample, so hits are more common in it than they were.
TTR transcr act – activators of transthyretin transcription | SH-SY5Y TTR promoter Gaussia luciferase, luminescence; 100% = recombinant luciferase protein wells | activation, % at 16.7 µM | 1.3% of 92,000 active;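 active means activation above the mean of all tested compounds plus 3 SD, cut at about 9.5% in these data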;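 further: cells exposed to compounds for one day before reading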
HuH7 TTR inh – HuH7 TTR transcription inhibition, counter-screen. shares compounds with TTR transcr act. HuH7 TTR promoter-Gaussia luciferase reporter, luminescence. inhibition, % at 16.7 µM. 4% of 1,100 active. AID 1117279;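 active means average inhibition above the solvent-only control wells' mean plus 3 SD, cut at about 15% in these data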;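 further: inhibitors lower well luminescence so higher value means more inhibition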
TTR up confirm – human TTR transcription activation, confirmation; 1,100 tested, under 10 active; shares compounds with TTR transcr act; activation, % at 16.7 µM; SHSY5Y TTR promoter Gaussia luciferase, luminescence; 100% = purified Lucia enzyme wells, no cells; AID 1117280;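 active means mean activation above a set limit taken from the earlier primary screen, cut at about 11% in these data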
Large screens that a line does not name were inactive (follow-up assays come after a bar, where shown).

COc1ccc2c(c1)NC(=O)[C@@]2(CCN1C(=O)c2ccccc2C1=O)c1[nH]c2ccccc2c1CCN1C(=O)c2ccccc2C1=O	none
Cc1cccc(C(=O)NNC(=O)c2ccccc2-n2cccc2)c1	none
Cn1cc(CCNC(=O)CC2C(=O)NCCN2Cc2cccc(Oc3ccccc3)c2)cn1 (centres undefined)	none
CC1CCCN(S(=O)(=O)c2cnc[nH]2)C1 (centres undefined)	none
CCC(=O)Nc1nnc(-c2ccco2)o1	none
Cc1ccc(NC(=O)c2cccc(NC(=O)CC3SC(N4CCCCC4)=NC3=O)c2)nc1 (centres undefined)	TTR transcr act 9.8 | HuH7 TTR inh inactive | TTR up confirm inactive
CNC(=O)N(O)C1N(C)C(=O)N(Cc2ccccc2)C1(C)C (centres undefined)	none
C=CCn1c(-c2ccccc2)nc(=S)c2c1CCCC2	TTR transcr act 11.1 | HuH7 TTR inh inactive | TTR up confirm inactive
Cn1cccc1/C=N/NC(N)=S	none
Cn1c(=O)c2c(nc(SCC(=O)c3ccc(F)cc3)n2C)n(C)c1=O	none
COc1cc2oc(=O)cc(CN3CCN(c4ccccc4F)CC3)c2cc1Cl	none
CC(C)(C)CCNc1nc(-c2ccccn2)nnc1-c1ccccc1	none
O=C1c2ccccc2C(=O)N1CCc1nc(-c2ccccn2)no1	none
CCc1ccccc1NC(=S)N1CCN(c2cccc(OC)c2)CC1	none
CC(C)(C)SCCNS(=O)(=O)c1ccc(C#N)cc1	none
Cc1cn([C@H]2C[C@H](O)[C@@H](CNC(=O)[C@H](N)Cc3cscn3)O2)c(=O)[nH]c1=O	none
Cc1cc(C)c(C(N)=O)c(Nc2ccc3c(c2)OCCO3)n1	TTR transcr act 10.3 | HuH7 TTR inh inactive | TTR up confirm inactive
O=C(NC1CCCCC1)c1cccc(S(=O)(=O)N2CCOCC2)c1	none
COc1ccc(N2C(=O)CCC(C(=O)N3CCN(c4ccccn4)CC3)C2c2ccc(F)cc2)cc1 (centres undefined)	none
CC(=O)c1c(C)nc(C)nc1NC(=O)Cc1ccccc1	none
COc1cc(C(=O)NCCC(=O)NCCc2ccc(Cl)cc2)cc(OC)c1OC	none
CCOc1ccc(-n2c(=O)cc(N3CCN(c4ccc(F)cc4)CC3)[nH]c2=O)cc1	none
O=C(COC(=O)c1ccc(O)cc1)Nc1ccc(N2CCCCC2)cc1	none
COc1cccc(C(=O)COc2ccccc2N2C(=O)C3C4C=CC(C4)C3C2=O)c1 (centres undefined)	none
O=C(O)c1ccccc1CC(CCc1ccccc1)C(=O)O (centres undefined)	none
CCOC(=O)CC1C(=O)NCCN1C(=O)Nc1ccccc1 (centres undefined)	TTR transcr act 18 | HuH7 TTR inh inactive | TTR up confirm inactive
Cc1nnc2c3ccccc3ccn12	none
Cc1ccc(S(=O)(=O)Nc2ccc3c(c2)OCCO3)cc1C	none
O=S(=O)(N/N=C/c1cccc(OC2CSC2)c1)c1ccccc1	none
O=C(Nc1ccc(-c2cnco2)cc1)c1ccccc1	TTR transcr act 14 | HuH7 TTR inh inactive | TTR up confirm inactive
COc1ccc(-c2nc(CN3CCC(C(=O)N4CCOCC4)CC3)c(C)o2)c(OC)c1	none
OCCNCc1ccc(OC2CCCC2)cc1	none
COCCn1c(SCC(=O)NC(=O)NCc2ccccc2)nc2ccccc2c1=O	none
COC(=O)C1=C(C)NC(=O)C1(NC(=O)c1ccncc1)C(F)(F)F (centres undefined)	none
O=C(Nc1cccc(Cl)c1)O[C@@H]1CC[C@@]23CCCN2C(=O)CCC[C@H]3C1	none
Cc1cc(C)n(CC2CC(=O)N(c3ccc(Cl)c(Cl)c3)C2=O)n1 (centres undefined)	TTR transcr act 11.9 | HuH7 TTR inh inactive | TTR up confirm inactive
COc1ccc(C(=O)C2CCN(C(=O)c3ccco3)CC2)cc1	TTR transcr act 10.7 | HuH7 TTR inh inactive | TTR up confirm inactive
CC(Oc1ccccc1)C(=O)N1CCN=C1SCc1ccccc1 (centres undefined)	TTR transcr act 12 | HuH7 TTR inh 29 | TTR up confirm inactive
CCOc1ccc(NC(=O)c2ccc3c(c2)OCCO3)cc1S(=O)(=O)N(CC)CC	none
NC(=O)/C(=C\c1ccccc1)NC(=O)c1ccc(NC(=O)c2ccccc2)cc1	none
CC(=O)NC1CCCCN(C(C)C)C1=O (centres undefined)	none
CCCCOc1c(C(=O)Nc2ccccc2)nnn1-c1ccccc1	none
N/C(=N\OC(=O)c1ccc2c(c1)OCO2)c1cccnc1	none
CN(C)C(=O)c1ccc(OCC(F)(F)F)nc1	TTR transcr act 13 | HuH7 TTR inh inactive | TTR up confirm inactive
CCN(CC)c1c(C)nc2ccc(C(=O)NCc3ccc4c(c3)OCO4)cn12	none
Cc1ccc(SCc2nc(N)nc(Nc3ccccc3C)n2)cc1C	none
COc1ccc(/C=C(\C#N)C(=O)OCCNC(=O)c2ccncc2)cc1	none
O=C(NNC(=O)c1cc(Cl)ccc1O)c1cccs1	none
Cn1c(=O)c2c(nc(CN3CCc4ccccc4C3)n2CCCO)n(C)c1=O	TTR transcr act 15 | HuH7 TTR inh inactive | TTR up confirm inactive
COc1ccccc1N1CCN(C(=O)CSc2nnc(NC(=O)C(C)C)s2)CC1	TTR transcr act 13 | HuH7 TTR inh inactive | TTR up confirm inactive
O=C(OCC#CCSc1nnc(-c2cccc3ccccc23)o1)c1ccc(F)cc1F	none
COc1ccc([N+](=O)[O-])c(OC)c1C(=O)NC(=O)Nc1nc(C)cc(C)n1	none
C[C@H]1[C@@H](NC(=O)c2ccc(O)cc2)CC[C@@]23CCCN2C(=O)CCC[C@@H]13	none
COc1ccc(C(=O)Nc2cc(C(=O)O)cc(C(=O)O)c2)cc1Cl	none
Cc1c(-c2nc(-c3cccnc3)no2)cccc1[N+](=O)[O-]	none
COc1ccc(NC(=O)C2CC(=O)N(c3ccccc3C)C2)c(OC)c1 (centres undefined)	none
O=C(CN(C(=O)OCC1c2ccccc2-c2ccccc21)[C@@H](Cc1ccccc1)C(=O)O)OCc1ccc(C(=O)NCc2ccccc2)cc1	TTR transcr act 12 | HuH7 TTR inh inactive | TTR up confirm inactive
Cc1ccc(Cn2cc(COC(=O)N3CCOCC3)nn2)cc1	none
CN1CCN(C2CN(Cc3ccccc3)S(=O)(=O)C2)CC1 (centres undefined)	none
OCC1(CCc2ccccc2)CCN(Cc2ccc(OC(F)F)cc2)CC1	none
CC(=O)c1ccc(Nc2cc(C)nc3ncnn23)cc1	none
O=C(CCSCCC(=O)NCC1CCCO1)NCC1CCCO1 (centres undefined)	none
CCCC[C@H]1COCCS(=O)(=O)N1Cc1cccc([N+](=O)[O-])c1	none
